Compound activity from PubChem BioAssay.
BAZ2B inh – inhibitors of human BAZ2B bromodomain | Q9UIF8 | AlphaScreen BAZ2B-H3K14Ac peptide displacement | Potency, µM (highest dose often 114 µM), without a hit: at the highest dose activity change, negative = inhibition, most hits filed as inhibitors | 360,000 compounds, 4.4% hits; also: % is scaled to controls: 0 for no effect and ±100 for the full control effect; nearly all actives have a fitted effect of over 60% in size
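Protein-peptide AlphaScreen: BAZ2B 50 nM, b-H3K14Ac 50 nM, 1x PBS pH 7.4 + 0.01% Tween-20. Preincubation 30 min RT; cpd 30 min RT (top 110 uM); beads 20 min RT, light-protected.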
G9a inh – blocks human histone lysine methyltransferase G9a. Potency, µM (series often up to 102 µM), without a hit: at the highest dose activity, negative = inhibition, actives largely listed as inhibitors. G9a H3K9 monomethylation, AlphaScreen, 2 h. AID 504332. 350,000 compounds, 8.8% hits; also: % is scaled to controls: 0 for no effect and ±100 for the full control effect; nearly all actives have a fitted effect of over 75% in size
Target sequence (Q96KQ7 913-1193 limits assumed): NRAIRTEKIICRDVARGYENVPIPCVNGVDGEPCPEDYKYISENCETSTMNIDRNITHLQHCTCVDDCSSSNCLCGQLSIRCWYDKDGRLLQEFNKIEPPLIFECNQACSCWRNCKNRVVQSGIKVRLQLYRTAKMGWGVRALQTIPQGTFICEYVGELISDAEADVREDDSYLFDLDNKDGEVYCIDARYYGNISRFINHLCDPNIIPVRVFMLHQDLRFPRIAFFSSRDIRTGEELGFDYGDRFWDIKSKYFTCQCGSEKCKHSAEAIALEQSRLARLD
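AlphaScreen detection with an anti-monomethyl H3K9 antibody quantified product after a 2 h room-temperature reaction containing 500 nM biotinylated H3K9 peptide, 20 µM SAM and 20 nM enzyme, which had been preincubated 15 min with compound.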
HP1b binding inh – HP1-beta chromodomain-methylated histone interaction inhibition; P83916; 390,000 compounds, 0.56% hits; Potency, µM (doses to about 114 µM), inactives show top-dose activity change, negative = inhibition, usual class: inhibitors; AID 540317; AlphaScreen HP1-beta / biotin-H3K9me3 peptide binding; also: nearly all actives have a fitted effect of over 70% in size
Target sequence (P83916 whole entry, looked up): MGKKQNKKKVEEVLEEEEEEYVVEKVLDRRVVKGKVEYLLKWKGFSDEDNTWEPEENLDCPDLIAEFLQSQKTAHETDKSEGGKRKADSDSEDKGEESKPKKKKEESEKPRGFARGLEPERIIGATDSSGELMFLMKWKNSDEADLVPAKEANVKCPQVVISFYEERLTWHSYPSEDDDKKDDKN
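Compound inhibition of the preformed complex between 50 nM HP1-beta and 50 nM biotinylated H3K9me3 peptide was read by AlphaScreen. Buffer was PBS pH 7.4 with 0.01% Tween-20. Incubations ran 30 min at room temperature, with 10 ug/mL donor/acceptor beads.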
Sfp PPTase inh – inhibitors of Bacillus subtilis Sfp phosphopantetheinyl transferase. 310,000 compounds, 3.5% hits. Potency, µM, for inactives: largest response in the series, negative = inhibition, hits mostly inhibitors. AID 1490. Biochemical Sfp PPTase activity, qHTS. Q9F4F7;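 also: the enzyme is Sfp with the accession as filed and its product quenches rhodamine fluorescence; 0% = enzyme reaction without inhibitor and -100% = no enzyme wells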
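Fluorescence-quenching assay: 15 nM Sfp-PPTase preincubated 15 min at room temperature with compound, then 5 uM rhodamine-CoA and 12.5 uM BHQ-2-labelled YbbR peptide added. Fluorescence (ex 525/em 598 nm) read at start and after 30 min; difference gives rate.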
JMJD2A Tudor – inhibitors of human JMJD2A Tudor domain; Potency, µM (series often up to 114 µM), for inactives: at the top dose activity change, negative = inhibition, usual class: inhibitors; 390,000 compounds, 4.4% hits; AID 504339; AlphaScreen JMJD2A-Tudor / H3K4me3 peptide binding; O75164; also: % is scaled to controls: 0 for no effect and ±100 for the full control effect; nearly all actives have a fitted effect of over 50% in size
L3MBTL1 block – L3MBTL1 (human) inhibition. Potency, µM (doses to about 57.1 µM), inactives show at the top dose activity, negative = inhibition, most hits filed as inhibitors. Q9Y468. AID 485360. 230,000 compounds, 0.66% hits. AlphaScreen L3MBTL1–H3K9me1 peptide binding; also: % is scaled to controls: 0 for no effect and ±100 for the full control effect; nearly all actives have a fitted effect of over 60% in size
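Read-out is AlphaScreen signal from streptavidin donor and nickel chelate acceptor beads (10 ug/mL final each) bridging L3MBTL1 (50 nM) and biotinylated K9-monomethylated H3(1-15) peptide (75 nM), after 30 min compound exposure at room temperature.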
Active calls of the source: *; u = inconclusive; x = no result shown; [ ] = dose if it differs, or a comment. Sampled rows, rich in hits. Any-hit rate of the full collection: about 12%. Calls follow the shape of the dose curve; as a rule, active = well fitted curve in the direction sought with a large enough effect; inconclusive = small, poorly fitted or top-dose-only effect, or another doubt; inactive = no such curve, though single readings can be large; an effect the other way counts as inactive or inconclusive. Potency is read from the fitted curve at half-maximal effect.

SMILES	BAZ2B inh	G9a inh	HP1b binding inh	Sfp PPTase inh	JMJD2A Tudor	L3MBTL1 block
Fc1ccc(Nc2nc(N3CCOCC3)nc(N3CCOCC3)n2)cc1	u	45µM*	33%	12%	u	x
c1n[nH]c(NC2=NCCC2)n1	14µM*	1%	74%	45µM*	45µM*	u
CC(C)Cn1c(-c2ccc(Br)o2)n[nH]c1=S	-9%	1.8µM*	29%	-19%	4%	-3%
CN1CCN(CCCN2c3ccccc3Sc3ccc(S(=O)(=O)N(C)C)cc32)CC1	u	10µM*	38%	15%	-4%	-1%
CCCOc1ccc(/C=C/c2c([N+](=O)[O-])c(=O)n(C)c(=O)n2C)cc1	-9%	-6%	32%	4%	-9%	x
CC(=O)NNc1cc(N2CCOCC2)nc(N2CCOCC2)n1	5%	45µM*	27%	u	-30%	x
O=C(CN1C(=O)NC2(CCCCCC2)C1=O)NCCc1ccccc1	5%	-2%[2.33 µM]	21%	x	-8%	0%
CCC(=O)c1ccccc1OCCN1CCN(CC)CC1	35µM*	14µM*	u	u	14µM*	12%
Cc1nc(NS(=O)(=O)c2ccccc2)sc1NC(=O)OCCN(C)C	-5%	u	26%	20µM*	-8%[11.4 µM]	2%[11.4 µM]
O=C1CN(C(=O)CNCc2ccccc2)c2ccccc2N1	50µM*	35µM*	u	-4%	3.5µM*	1%
CCOc1cc(-c2nn3cnnc3s2)cc(OCC)c1OCC	3%	2%	-9%	11%	18µM*	3%
c1coc(-c2nn3c(-c4ccco4)nnc3s2)c1	u	u	20%	-12%	u	-29%
O=C(NCC1CC1)Nc1cccs1	-18%	u	31%	45µM*	-12%	0%
Cc1ccc(NC(=O)CSc2nc3ccc(Nc4nc(N5CCOCC5)nc(N5CCOCC5)n4)cc3s2)cc1	-20%	35µM*	17%	u	-18%	x
CC(C)CCNC(=O)C1CCN(c2nc3ccccc3o2)CC1	-26%	u	30%	11%	-12%	-2%
O=c1[nH]c2ccc(NCc3ccccc3F)cc2[nH]1	u	18µM*	-1%	x	u	x
CCN1CCN(c2ccc(S(=O)(=O)N3CCCCC3)cc2NC(=O)c2cc3ccccc3o2)CC1	-20%	35µM*	-27%	x	u	u
c1ccc(CN2CCN(CCOCCOc3ccc4c(c3)CCC4)CC2)cc1	u	x	u	8%	0.79µM*	-6%
COc1ccc(C2OC3C(CO)OC(n4cnc5c(=O)[nH]c(N)nc54)C3O2)cc1 (stereo not given)	x	x	x	6%	x	x
O=C(Cc1ccc(Cl)cc1)NCc1ccccc1Cl	14%	-2%	25%	-4%	-8%	x
CCCCOc1ccc(CNC(=O)c2cnc3sc(N4CCCC4)nn3c2=O)cc1	-9%	13%[59 µM]	0%	x	-8%	x
CC(C)N(C(=O)[C@H]1C[C@H](CC(=O)NC(C)(C)C)C(=O)N2CCc3c([nH]c4cc(-c5ccco5)ccc34)[C@]12C)C(C)C	x	x	u	x	50µM*	-9%
Fc1ccc(Nc2nc(NCc3ccco3)c3ccccc3n2)cc1	u	x	-15%	13µM*	50µM*	-23%
CC(=O)c1c(C)[nH]c(C(=O)NCC2CCCCC2)c1C	-13%	40µM*	13%	-6%	-18%	x
CCc1ccc(OCCCCn2c(CCNC(=O)C3CCCCC3)nc3ccccc32)cc1	x	x	28%[57 µM]	x	-9%[57.1 µM]	x
